Growth data for 15 molecules are collected here from PubChem BioAssay (NCI).

Test in all cases: NCI-60 one-dose screen, 48 h (100 = growth as untreated, 0 = no growth, -100 = all killed)
What all share (settings): 10 µM unless noted

The subject of assay [1] is DU-145 prostate.
Assay [2] relates to K-562 leukemia.
The test system of assay [3] is MALME-3M melanoma.
The subject of assay [4] is MDA-MB-231 breast.
Assay [5] deals with RXF 393 renal.
The test system of assay [6] is SF-268 CNS.
Assay [7] concerns SF-295 CNS.
The test system of assay [8] is SF-539 CNS.
Assay [9] has as its system UACC-257 melanoma.
Assay [10] concerns M14 melanoma.

The structures appear in SMILES notation. The panel holds about 83,000 compounds, 20% with a hit somewhere; the sample as a whole holds those more often.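 96-well plates, one dose, 48 hours. Percent growth reported; active if below 10.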 Active and inactive are the calls of the source.

Take `COc1ccc(C(=O)c2cc(OC)c(OC)c(OC)c2)cc1OC(=O)C(Cl)(Cl)Cl`: the growth was 7.06% (active) in assay [1]; 7.85% (active) in assay [2]; 74.8% (inactive) in assay [3]; 28.7% (inactive) in assay [4]; 29.9% (inactive) in assay [5]; 34.7% (inactive) in [6]. The growth was 8.77% (active) in [7], -7.13% (active) in assay [8], 56% (inactive) in assay [9] and -4.45% (active) in assay [10].

Take `COCCOCCOCc1n(Cc2ccc3ccccc3c2)c2ccccc2[n+]1Cc1ccc2ccccc2c1`: the growth in assay [1] is 32.7% (inactive); in assay [2], 11% (inactive); in assay [3], -18.1% (active); in assay [4], -1.76% (active); in assay [5] it was 21.1% (inactive); in assay [6], 17.9% (inactive). Also, the growth in assay [7] was 13.1% (inactive); in assay [8], 37.2% (inactive); in assay [9], -13.1% (active); in assay [10], 6.95% (active).

Turning to `Cc1nnc(/N=C2\NC(=O)/C(=C/c3ccc(N(C)C)cc3)S2)s1`, the growth is 84% (inactive) in assay [1]; 49.7% (inactive) in assay [2]; 56.9% (inactive) in assay [3]; 103% (inactive) in assay [4]; 76.9% (inactive) in assay [5]; 73% (inactive) in assay [6]. Besides, the growth in [7] is 47.9% (inactive); in assay [8], 83.7% (inactive); in assay [9], 83.3% (inactive); in [10], 51.1% (inactive).

For the molecule `Cc1nc2sc(C(=O)Nc3ccccc3Cl)c(N)c2cc1C(C)O` (stereo not given), the growth in assay [1] is 96.6% (inactive); in [2], 22.5% (inactive); in assay [3], 88.6% (inactive); in assay [4], 80.9% (inactive); in assay [5], 92.8% (inactive); in assay [6], 86.7% (inactive). Besides, the growth in assay [7] was 84.3% (inactive); in assay [8], 85.1% (inactive); in [9], 86.5% (inactive); in assay [10] it was 58.9% (inactive).

With `CC1CCN(CCCCCOc2ccc3oc4cc(Cl)ccc4c(=O)c3c2)CC1`, the growth is 83.7% (inactive) in assay [1]; 5.17% (active) in [2]; 9.78% (active) in [3]; 44.3% (inactive) in [4]; 52.8% (inactive) in assay [5]; 68.1% (inactive) in assay [6]. In addition, the growth is 78.2% (inactive) in assay [7], 40.6% (inactive) in assay [8], -38.8% (active) in assay [9] and -50.1% (active) in [10].

For `C=C1C(=O)O[C@H]2[C@H]1CC/C(COC(=O)CCCCCCCC(=O)OC/C1=C/CC[C@@]3(C)O[C@H]3[C@H]3OC(=O)C(=C)[C@@H]3CC1)=C\CC[C@@]1(C)O[C@@H]21`, the growth was 27.8% (inactive) in assay [1]; 3.32% (active) in assay [2]; -19.7% (active) in [3]; -10.3% (active) in [4]; -70.6% (active) in assay [5]; 30.9% (inactive) in assay [6]. In addition, the growth is 86.7% (inactive) in [7], -1.74% (active) in assay [8], 58.2% (inactive) in assay [9] and 8.2% (active) in [10].

On to `Nc1c(C(=O)Nc2ccccn2)sc2nc3c(cc12)CCCCC3`, for which the growth was 12.2% (inactive) in assay [1]; 7.25% (active) in assay [2]; 73.1% (inactive) in [3]; 46.6% (inactive) in [4]; 13.1% (inactive) in assay [5]; 53.4% (inactive) in assay [6]. The growth in assay [7] was 15.4% (inactive); in assay [8], 4.89% (active); in assay [9] it was 72.5% (inactive); in assay [10], 10.8% (inactive).

With `CC(=O)Oc1c2c(nc3c1c1ccccc1n3Cc1ccccc1)-c1ccccc1C2`, the growth was 99.1% (inactive) in assay [1]; 78.4% (inactive) in assay [2]; 102% (inactive) in assay [3]; 80.4% (inactive) in assay [4]; 116% (inactive) in [5]; 93.2% (inactive) in [6]. For the same molecule, the growth in [7] is 96% (inactive); in [8], 94.5% (inactive); in [9], 93.2% (inactive); in assay [10], 88.3% (inactive).

`Nc1cccc(C(=O)Nc2ccc3c(O)c(N=Nc4ccc(N=Nc5ccc(S(=O)(=O)O)cc5)cc4)c(S(=O)(=O)O)cc3c2)c1`: the growth is 107% (inactive) in [1]; 76.2% (inactive) in assay [2]; 97.1% (inactive) in [3]; 103% (inactive) in assay [4]; 121% (inactive) in assay [5]; 101% (inactive) in assay [6]. For the same molecule, the growth in [7] was 103% (inactive); in assay [8] it was 99.9% (inactive); in assay [9], 100% (inactive); in [10], 98.3% (inactive).

Turning to `COC(=O)c1ccc(NC(=O)CSc2nc(-c3ccc(F)cc3)nc3ccccc23)cc1`, the growth in [1] is 88.7% (inactive); in [2], 81.2% (inactive); in assay [3] it was 60.9% (inactive); in [4], 58.3% (inactive); in assay [5], 109% (inactive); in assay [6] it was 75.8% (inactive). Besides, the growth was 86.2% (inactive) in assay [7], 96.9% (inactive) in assay [8], 102% (inactive) in [9] and 70.2% (inactive) in assay [10].

In the case of `N#Cc1c(-c2ccc(F)cc2)nc(N/N=C/c2c[nH]c3ccccc23)nc1N1CCOCC1`, the growth in assay [1] was 46.6% (inactive); in [2], 5.72% (active); in [3], -63.5% (active); in assay [4], 53.1% (inactive); in assay [5], -34.2% (active); in assay [6], 68.8% (inactive). Also, the growth in assay [7] was -17.4% (active); in [8], 52.8% (inactive); in assay [9] it was -48.8% (active); in [10], -0.73% (active).

`Clc1ccc2c(NCCCNC3CCCCC3)ccnc2c1`: the growth was 101% (inactive) in assay [1]; 70.3% (inactive) in assay [2]; 116% (inactive) in assay [3]; 94.1% (inactive) in assay [4]; 82.6% (inactive) in assay [5]; 103% (inactive) in assay [6]. The growth was 55.1% (inactive) in assay [7], 101% (inactive) in assay [8], 107% (inactive) in assay [9] and 89.8% (inactive) in assay [10].

Regarding `CNCc1cccc2c1OCCOCCOCCN(CCN1CCOCC1)S(=O)(=O)c1ccc(cc1)-c1cnc(N)c(n1)C(=O)N2`, the growth is 45.7% (inactive) in assay [1]; 12.6% (inactive) in assay [2]; 93.8% (inactive) in assay [3]; 94.1% (inactive) in assay [4]; 14.8% (inactive) in assay [5]; 68% (inactive) in [6]. Moreover, the growth in assay [7] was 68.1% (inactive); in assay [8] it was 24.1% (inactive); in assay [9] it was 98.7% (inactive); in [10], 26.4% (inactive).

As to `CCN(CC)CC#CCOC(=O)[C@]1(C)CCC[C@]2(C)[C@H]3C[C@H]4C(C(C)C)=C[C@]3(CC[C@H]21)[C@@H]1C(=O)CCC(=O)[C@@H]14`, the growth was 71% (inactive) in assay [1]; 18.6% (inactive) in assay [2]; 45.3% (inactive) in assay [3]; 69% (inactive) in [4]; 15.3% (inactive) in [5]; 68.9% (inactive) in assay [6]. Also, the growth was 59.6% (inactive) in assay [7], 66.8% (inactive) in assay [8], 56.9% (inactive) in assay [9] and 51.4% (inactive) in assay [10].

Take `CC(=O)O[C@@H]1C[C@]2(C)[C@H]3[C@H](O)C[C@@H]4C5=CC(C)(C)CC[C@]5(C)CC[C@@]4(C)[C@]3(C)CC[C@H]2C(C)(C)[C@H]1O`: the growth in assay [1] was 107% (inactive); in assay [2], 108% (inactive); in assay [3], 107% (inactive); in assay [4] it was 113% (inactive); in assay [5] it was 111% (inactive); in assay [6] it was 101% (inactive). Moreover, the growth is 104% (inactive) in assay [7], 102% (inactive) in assay [8], 110% (inactive) in assay [9] and 99.3% (inactive) in [10].
